Screening results (PubChem BioAssay)
This is a sample that favours compounds with a hit; in the whole collection about 7.5% have one here.
Giardia FBPA inh = qHTS Assay for Inhibitors of Fructose-1,6-bisphosphate Aldolase from Giardia Lamblia; A8B2U2; purified Giardia FBPA; Potency, µM (series often up to 59.6 µM), usual class: inhibitors; hit rate 0.71% among 290,000; AID 2451, 2010; also: nearly all actives have a fitted effect of over 55% in size
Target sequence (A8B2U2 whole entry, looked up): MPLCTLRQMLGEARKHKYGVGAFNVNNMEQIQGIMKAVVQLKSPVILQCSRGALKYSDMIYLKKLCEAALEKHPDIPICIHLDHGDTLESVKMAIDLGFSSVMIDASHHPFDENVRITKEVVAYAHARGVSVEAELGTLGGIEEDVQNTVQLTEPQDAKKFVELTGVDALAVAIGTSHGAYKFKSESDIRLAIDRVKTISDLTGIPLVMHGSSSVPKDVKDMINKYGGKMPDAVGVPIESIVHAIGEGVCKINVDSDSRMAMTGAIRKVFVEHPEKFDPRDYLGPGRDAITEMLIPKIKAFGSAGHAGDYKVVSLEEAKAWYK
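Giardia FBPA (40 nM reagent) was preincubated 10 min at RT with compound (up to 57.5 uM final), then substrate plus GAPDH/TPI/NAD/arsenate coupling system with diaphorase/resazurin was added; resorufin fluorescence (525/598 nm) was read after 20 min.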
FMDV inh = High Throughput Screening for Foot and Mouth Disease Virus Antivirals; hit rate 1.2% among 410,000; Potency, µM (top dose mostly 57.9 µM), most hits filed as inhibitors; AID 1159524, 2015; FMDV antiviral cell-based qHTS; calls by dose curve; tested in HEK293T cells; also: read-out not given here; nearly all actives have a fitted effect of over 45% in size
VACV Venus inh = qHTS for Stage-Specific Inhibitors of Vaccinia Orthopoxvirus: Venus Reporter Primary qHTS; Potency, µM (highest dose often 36.5 µM), most hits filed as inhibitors; Vaccinia virus Venus reporter expression, fluorescence; hit rate 0.46% among 330,000; calls by dose curve; tested in A549 cells; also: nearly all actives have a fitted effect of over 30% in size
HCV inhibitor = qHTS Assay for Inhibitors of Hepatitis C Virus (HCV). Huh7.5.1 HCVcc-Cre infection, luciferase reporter, 44 h. Potency, µM (series often up to 41.8 µM), usual class: inhibitors. hit rate 3.4% among 340,000. AID 651820, 2012
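Cells (1,000/well) were plated 4 h before compound, then infected with HCVcc-Cre virus (~0.5 moi). After 44 h further culture, infection was read as luciferase luminescence following a 15 min substrate incubation at room temperature.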
HCMV inh = qHTS Assay for inhibitors of the human cytomegalovirus (HCMV). HFF cells, HCMV-luciferase reporter, 72 h; hits give low values. activity change, negative = inhibition, % at 57.5 µM. hit rate 4.5% among 410,000. AID 1259415, 2018; in the data active = activity change below about -60%; inconclusive = no clear call, values can overlap the other calls; inactive = above about -39%
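Luciferase read-out from HCMV-luciferase-infected HFFs (MOI 1 PFU/cell) 72 h post infection at 37C; compounds added after 16 h cell attachment; activity normalized between buffer-only basal and Salinomycin (10uM) inhibitor controls.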
VACV mCherry inh = qHTS for Stage-Specific Inhibitors of Vaccinia Orthopoxvirus: mCherry Reporter Primary qHTS. Vaccinia virus mCherry reporter infection, fluorescence. Potency, µM (top dose mostly 36.5 µM), hits mostly inhibitors. hit rate 0.63% among 310,000; calls by dose curve; tested in A549 cells; also: nearly all actives have a fitted effect of over 35% in size
Each line names hits and unclear results; the compound was inactive in the other large screens. Unless noted, calls follow the shape of the dose curve; as a rule, active = well fitted curve in the direction sought with a large enough effect; inconclusive = small, poorly fitted or top-dose-only effect, or another doubt; inactive = no such curve, though single readings can be large; an effect the other way counts as inactive or inconclusive.

O=C(CC1C(=O)NCCN1Cc1ccccn1)NCCc1ccccc1F (centres undefined)	HCMV inh inconclusive (no result: Giardia FBPA inh)
O=C(NCCN1CCC(n2c(=O)[nH]c3ccccc32)CC1)c1ccccc1C(F)(F)F	FMDV inh inconclusive (no result: Giardia FBPA inh, HCV inhibitor)
O=C(Nc1ccc(Cl)c(Cl)c1)OCc1cnc(Cl)s1	VACV Venus inh inconclusive, HCV inhibitor 11µM (no result: VACV mCherry inh)
CC1=C(C(=O)N2CCCCC2)C(c2cccc(Cl)c2)n2c(nc3ccccc32)N1 (centres undefined)	none (no result: Giardia FBPA inh, HCV inhibitor)
Cc1ccc(Cc2c(-c3ccco3)nc3c4ccccc4ccn23)cc1	none (no result: Giardia FBPA inh, HCV inhibitor)
CCC(Sc1n[nH]c(=O)[nH]c1=O)C(=O)OCc1ccccc1 (centres undefined)	FMDV inh 1.8µM (no result: VACV Venus inh, VACV mCherry inh)
O=C(N=Nc1c(O)[nH]c2ccc(Br)cc12)c1ccccc1-n1cccc1	FMDV inh inconclusive, HCV inhibitor 18µM, HCMV inh inconclusive (no result: VACV Venus inh, VACV mCherry inh)
CC(=O)NC(c1ccc(Cl)cc1)c1ccc2cccnc2c1O (centres undefined)	HCV inhibitor 4.5µM, HCMV inh -99 (no result: Giardia FBPA inh, VACV Venus inh, VACV mCherry inh)
COc1ccc(Nc2cc(NCCCO)c([N+](=O)[O-])c3nonc23)cc1	none (no result: VACV Venus inh, VACV mCherry inh)
O=C(Nc1ccc(Cl)cc1)c1ccc2c(=O)n3c(nc2c1)CCCCC3	HCV inhibitor inconclusive
Cc1nc(N2CCN(C(=O)CCC(=O)O)CC2)c2c(C)c(C)sc2n1	none (no result: FMDV inh)
O=C(C[n+]1cccc(Br)c1)c1ccc(Br)cc1	none (no result: Giardia FBPA inh, FMDV inh, HCV inhibitor, HCMV inh)
Clc1cccc(CN2CCc3c([nH]c4ccccc34)C2)c1Cl	Giardia FBPA inh inconclusive, FMDV inh inconclusive, HCV inhibitor inconclusive, HCMV inh -91
CN=c1scc(-c2ccccc2F)n1/N=C(\C)c1cccnc1	HCV inhibitor 32µM, VACV mCherry inh inconclusive
CCOC(=O)C1CCCN(S(=O)(=O)c2ccc3c(c2)CCCN3C(C)=O)C1 (centres undefined)	none (no result: Giardia FBPA inh, HCV inhibitor)
O[C@@H]1[C@@H](O)C=C2CCN3Cc4cc5c(cc4[C@H]1C23)OCO5 (some centres undefined)	FMDV inh inconclusive, VACV Venus inh 4µM, HCV inhibitor 3.2µM, HCMV inh -98, VACV mCherry inh inconclusive (no result: Giardia FBPA inh)
CCCC(=O)NC1=C(Cl)C(=O)c2ccccc2C1=O	FMDV inh inconclusive, HCV inhibitor 3.2µM, HCMV inh inconclusive (no result: Giardia FBPA inh)
CC1CC1C(=O)Nc1cc(S(=O)(=O)N2CCOCC2)ccc1N1CCCC1 (centres undefined)	HCV inhibitor 10µM, HCMV inh inconclusive
Oc1ccc(-c2n[nH]c(=S)n2-c2ccc3c(c2)OCCO3)c(O)c1	FMDV inh 2µM, HCMV inh -101, VACV mCherry inh inconclusive
COCC(C)n1c(SCC(=O)N2CC(=O)Nc3ccccc32)nc2ccccc2c1=O (centres undefined)	none (no result: Giardia FBPA inh, VACV Venus inh, VACV mCherry inh)
Cc1ccccc1-c1nc(CN2CCC(C(=O)NCCN3CCOCC3)CC2)c(C)o1	none
Cc1ccc(CNc2ccc3c(c2)OCO3)cc1	Giardia FBPA inh inconclusive, HCV inhibitor 10µM (no result: VACV Venus inh, HCMV inh, VACV mCherry inh)
Cc1[nH]n(-c2ccccc2)c(=O)c1N=Nc1nccs1	HCV inhibitor inconclusive, HCMV inh -96.0 (no result: VACV Venus inh, VACV mCherry inh)
N#CCCN(C(=O)COC(=O)C1CCN(S(=O)(=O)c2ccc3c(c2)OCCO3)CC1)c1ccccc1	none (no result: Giardia FBPA inh)
Cc1ccccc1NC(=O)c1c(C)oc2ccc(O)c(CN3CCN(C)CC3)c12	none (no result: Giardia FBPA inh, HCV inhibitor)
NCCn1cc(-c2cc(Cl)c(N)c(Cl)c2)ncc1=O	none (no result: Giardia FBPA inh, FMDV inh, VACV Venus inh, HCV inhibitor, VACV mCherry inh)
COc1ccccc1/C=C/C1(C(=O)NC2CCCC2)CC(=O)N1c1ccc(C)cc1 (centres undefined)	HCV inhibitor inconclusive, HCMV inh -98 (no result: VACV Venus inh, VACV mCherry inh)
CCOc1ccc(C(=O)C[n+]2cccc3cc(C)ccc32)cc1	HCV inhibitor inconclusive, HCMV inh -81
CN(c1ccc(C(=O)NC2CCCC2)cc1)S(=O)(=O)c1ccc(Cl)cc1	none (no result: Giardia FBPA inh)
CC(=O)OC(C)CS(=O)(=O)c1ccccc1 (centres undefined)	VACV Venus inh 7.9µM, VACV mCherry inh 7.9µM
CCC(=O)Nc1ccc(S(=O)(=O)NC[C@H]2O[C@@H](n3cc(C)c(=O)[nH]c3=O)C[C@@H]2O)cc1	none (no result: Giardia FBPA inh, HCV inhibitor)
O=C(Cn1c(=O)n(-c2ccc(F)cc2)c(=O)c2sc3ccccc3c21)NC1CCCCC1	none (no result: Giardia FBPA inh, HCV inhibitor)
COc1ccccc1CNc1ccnc(-c2ccccc2OC)n1	none (no result: VACV Venus inh, HCV inhibitor, HCMV inh, VACV mCherry inh)
C[C@H]1CN([C@@H](C)CO)S(=O)(=O)c2ccc(/C=C/c3ccccc3)cc2O[C@H]1CN(C)C(=O)NC1CCCCC1	VACV Venus inh inconclusive, HCMV inh -63 (no result: Giardia FBPA inh, HCV inhibitor)
Cc1ccc2nc(-c3ccc(O)c(O)c3)cn2c1	Giardia FBPA inh inconclusive, FMDV inh 13µM
Cc1cccc(NC(=O)c2c(NC(=O)C(F)(F)F)sc3c2CCCCC3)c1	FMDV inh inconclusive, VACV Venus inh inconclusive, HCMV inh -100, VACV mCherry inh inconclusive (no result: Giardia FBPA inh, HCV inhibitor)
COc1ccc(N(C(=O)/C=C\C(=O)Nc2ccc(Cl)cc2)C(C(=O)NCc2ccco2)c2ccc(C)cc2)cc1 (centres undefined)	none (no result: Giardia FBPA inh, HCV inhibitor)
CCOC(=O)C1(S(=O)(=O)c2ccc(Cl)cc2)CCN(Cc2ccc(C)cc2)CC1	none (no result: VACV Venus inh, VACV mCherry inh)
CCCNC(=O)c1cc2c3ccccc3n(C)c2s1	HCV inhibitor inconclusive (no result: VACV Venus inh, VACV mCherry inh)
Cc1ccc(NC(=O)CCCOc2ccccc2)cc1S(=O)(=O)N1CCOCC1	HCV inhibitor inconclusive (no result: Giardia FBPA inh, VACV Venus inh, VACV mCherry inh)
O=C(NC(=S)Nc1ccccc1N1CCOCC1)c1cccs1	FMDV inh inconclusive, HCMV inh -72
Cc1cn([C@H]2C[C@H](O)[C@@H](CNC(=O)c3ccccn3)O2)c(=O)[nH]c1=O	none (no result: Giardia FBPA inh, HCV inhibitor)
Cc1ccccc1OCC(=O)Nc1cccc(NC(=O)c2ccco2)c1	FMDV inh inconclusive, HCV inhibitor inconclusive
c1cnc2c(c1)ccc1ncccc12	none (no result: VACV Venus inh, VACV mCherry inh)
CC(C)=CCC/C(C)=C/CNC(=O)C[C@H]1C[C@H](C(=O)N2CCOCC2)[C@@]2(CCC3CCCC3)c3[nH]c4cc(-c5ccco5)ccc4c3CCN2C1=O	VACV Venus inh inconclusive, VACV mCherry inh inconclusive (no result: Giardia FBPA inh)
Cc1ccc2nc(-c3ccccc3)cn2c1	FMDV inh 1.8µM, HCMV inh -66
O=C1C(=O)N(C(CCc2ccccc2)c2nnnn2Cc2ccccc2)c2ccccc21 (centres undefined)	none (no result: Giardia FBPA inh, FMDV inh, VACV Venus inh, HCV inhibitor, VACV mCherry inh)
c1ccc(Oc2nc(NC3CCCCC3)c3[nH]cnc3n2)cc1	Giardia FBPA inh 16µM (no result: VACV Venus inh, HCV inhibitor, HCMV inh, VACV mCherry inh)
CC(C)C(=O)N1CCN(c2ccc(NC(=O)c3ccc([N+](=O)[O-])o3)cc2)CC1	VACV Venus inh 11.2µM, HCV inhibitor inconclusive, HCMV inh -98.2, VACV mCherry inh 10µM
CCOC(=O)c1sc(NC(=O)c2ccc(OC(C)=O)cc2)nc1C	HCV inhibitor inconclusive, HCMV inh -82
CCOc1ccc(N(CC(=O)NCC2CCCO2)C(=O)CCC(=O)Nc2nccs2)cc1 (centres undefined)	HCV inhibitor 22µM
